Data from PubChem BioAssay (NCATS).
Values joined by “and” are separate entries in the source; they are usually repeats but may differ in a detail not shown here. Equal entries are not always repeated. Inconclusive results are not listed. Where a structure was tested more than once in an assay, its records may differ in their call. Active and inactive are the calls of the source. Unless noted, calls follow the shape of the dose curve; as a rule, active = well fitted curve in the direction sought with a large enough effect; inconclusive = small, poorly fitted or top-dose-only effect, or another doubt; inactive = no such curve, though single readings can be large; an effect the other way counts as inactive or inconclusive.

Assays:
PA-1 = assay: Primary qHTS to identify gynecologic anti-cancer compounds using libraries of approved drugs and bioactive compounds (AID 1345084); conditions: Gynecologic cancer cell panel viability, ATPlite luminescence, 48 h; series mostly up to 57.5 µM; also: nearly all actives have a fitted effect of over 55% in size; also: potency is read from the fitted curve at half-maximal effect
Method in brief: (§1)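 Luminescence from the ATPlite ATP-monitoring reagent indicates viable cell number; lower signal means cytotoxicity. Cells received compound 16 h after seeding and were exposed for 48 h across five concentrations.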

SKOV3 = assay: as above; conditions: Gynecologic cancer cell panel viability, ATPlite luminescence, 48 h; series mostly up to 57.5 µM
Method in brief: as §1

Tov-21-G = assay: as above; conditions: Gynecologic cancer cell panel viability, ATPlite luminescence, 48 h; series mostly up to 57.5 µM
Method in brief: as §1

Tov112D = assay: as above; conditions: Gynecologic cancer cell panel viability, ATPlite luminescence, 48 h; series mostly up to 57.5 µM
Method in brief: as §1

[1] = Drug repurposing screens with cells derived from glioblastoma tumor samples (AID 1345199); conditions: GBM patient neurospheres viability, ATP luminescence, 48 h; also: nearly all actives have a fitted effect of over 40% in size; also: potency is read from the fitted curve at half-maximal effect; as to activity, negative = cell killing: % is scaled to controls: 0 for no effect and ±100 for the full control effect
Method in brief: (§2)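 Primary testing used CD133+ neurospheres from four GBM patients, seven concentrations, 48 h exposure and ATP-based viability; confirmation added three slower-growing patient lines.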

astro = assay: as above; conditions: viability, ATP luminescence, 48 h; series mostly up to 45.9 µM
Method in brief: as §2

[2] = molecular target: Nuclear receptor subfamily 1 group I member 2 (Rattus norvegicus) (UniProt Q9R1A7); assay: qHTS assay for small molecule activators of the rat pregnane X receptor (rPXR) signaling pathway (AID 651751; call rule not given here; also: 0% is about no effect); conditions: rPXR reporter cells, luciferase (One-Glo), 24 h
[3] = at 45.9 µM (top of the series), tumour line B
[4] = at 45.9 µM (top of the series), tumour line D
[5] = at 46.1 µM (top of the series), tumour line C
[6] = at 46 µM (top of the series), tumour line A

Nuclear receptor subfamily 1 group I member 2 (Rattus norvegicus), sequence (Q9R1A7 whole entry, looked up): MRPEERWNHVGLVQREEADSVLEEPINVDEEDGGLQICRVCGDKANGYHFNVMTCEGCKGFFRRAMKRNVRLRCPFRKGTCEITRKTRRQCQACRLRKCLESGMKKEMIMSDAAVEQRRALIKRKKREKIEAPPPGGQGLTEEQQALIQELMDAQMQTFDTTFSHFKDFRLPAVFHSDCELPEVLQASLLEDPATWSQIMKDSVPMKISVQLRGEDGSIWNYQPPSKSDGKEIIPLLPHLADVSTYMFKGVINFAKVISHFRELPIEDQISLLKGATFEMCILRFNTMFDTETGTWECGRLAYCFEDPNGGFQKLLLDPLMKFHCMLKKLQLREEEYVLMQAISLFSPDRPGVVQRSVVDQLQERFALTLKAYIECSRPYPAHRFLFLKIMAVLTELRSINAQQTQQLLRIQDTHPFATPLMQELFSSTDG

COc1c(C(C)C)cc2c(c1O)[C@@]1(C(=O)O)CCCC(C)(C)C1CC2 (some centres not stated)
inactive: Potency (PA-1) | Potency (SKOV3) | Potency (Tov-21-G) | Potency (Tov112D)

CC(N)Cc1c[nH]c2ccccc12 (configuration not stated)
inactive: Potency (PA-1) | Potency (Tov-21-G) | Potency (Tov112D)

CCN1CC2(COC)C3[C@@H](OC)C4C1C3(C1C[C@]3(O)[C@H](OC(=O)c5ccccc5)C1[C@]4(OC(C)=O)[C@@H](O)[C@@H]3OC)[C@H](OC)C[C@H]2O (some centres not stated)
inactive: Potency (SKOV3) | Potency (Tov-21-G) | Potency (Tov112D)

COc1cc2c(cc1OC)[C@@]13CCN4CC5=CCO[C@H]6CC(=O)N2[C@H]1[C@H]6[C@H]5C[C@H]43
inactive: Potency (PA-1) | Potency (Tov-21-G) | Potency (Tov112D) | activity, negative = cell killing [1, 3] -6.02% | activity, negative = cell killing [1, 4] -3.06% | activity, negative = cell killing [1, 5] 1.45% | Potency (astro)
active: Potency ([1]; tumour line A) 0.0794 µM

CCCSP(=O)(OCC)SCCC
inactive: Potency (PA-1) | Potency (SKOV3) | Potency (Tov-21-G) | Potency (Tov112D) | activity, negative = cell killing ([1]; at 91.6 µM (top of the series), tumour line A) -29.2% | activity, negative = cell killing ([1]; at 91.6 µM (top of the series), tumour line B) -4.25% | activity, negative = cell killing ([1]; at 91.6 µM (top of the series), tumour line D) -15.9% | activity, negative = cell killing ([1]; at 99.2 µM (top of the series), tumour line C) 13.9% | Potency (astro) | max response [2] 5.9%

CC(C)[C@@]1(NC(=O)[C@@H]2C[C@@H]3c4cccc5[nH]cc(c45)C[C@H]3N(C)C2)O[C@@]2(O)[C@@H]3CCCN3C(=O)[C@H](Cc3ccccc3)N2C1=O
inactive: activity, negative = cell killing [1, 5] 9.68%
active: Potency ([1]; tumour line A) 3.16 µM

CN(C)CCc1c[nH]c2ccc(CN3CCN(C)S3(=O)=O)cc12
inactive: Potency (PA-1) | Potency (SKOV3) | Potency (Tov-21-G) | Potency (Tov112D)

Cc1cc(C(=O)CN2CCCC2)c(C)n1-c1ccc(F)cc1
inactive: Potency (PA-1) | Potency (Tov-21-G) | Potency (Tov112D)

C[C@]12CC[C@@H](O)C[C@H]1CC[C@@H]1[C@@H]2CC[C@]2(C)C(=O)CC[C@@H]12
inactive: Potency (PA-1) | Potency (SKOV3) | Potency (Tov-21-G) | Potency (Tov112D)

COC1C(O)C(OC2CCC3(C=O)C(CCC4C3CCC3(C)C(C5=CC(=O)OC5)CCC43O)C2)OC(C)C1OC1OC(CO)C(O)C(O)C1O (configuration not stated)
active: Potency (SKOV3) 0.708 µM | Potency (Tov-21-G) 0.631 µM | Potency (Tov112D) 0.316 µM

COC1CC(OC2CCC3(C)C(CCC4C3CCC3(C)C(C5=CC(=O)OC5)C(OC(C)=O)CC43O)C2)OC(C)C1OC1OC(CO)C(O)C(O)C1O (configuration not stated)
active: Potency (Tov-21-G) 1.26 µM | Potency (Tov112D) 0.891 µM

CC(C)C1(OO)C=C2C(=O)CC3C(C)(C(=O)O)CCCC3(C)C2CC1 (configuration not stated)
inactive: Potency (PA-1) | Potency (SKOV3) | Potency (Tov-21-G) | Potency (Tov112D)

C[C@H](NC(=O)Cc1cc(F)cc(F)c1)C(=O)N[C@@H]1N=C(c2ccccc2)c2ccccc2N(C)C1=O
inactive: Potency (PA-1) | Potency (Tov-21-G) | Potency (Tov112D)

CO[C@H]1[C@H](O)[C@H](O[C@H]2CC[C@]3(C)C4CC[C@]5(C)[C@H](C6=CC(=O)OC6)CC[C@]5(O)C4CC[C@@H]3C2)O[C@@H](C)[C@@H]1O (some centres not stated)
active: Potency (PA-1) 0.0891 µM | Potency (Tov-21-G) 0.0316 µM

COC(=O)C1(C)CCC(O)C2(C)c3cc(O)c(C(C)C)cc3C(O)C(OC(C)=O)C12 (configuration not stated)
inactive: Potency (Tov-21-G) | Potency (Tov112D)

C=C[C@H]1CN2CC[C@H]1C[C@H]2[C@H](OC(=O)OCC)c1ccnc2ccc(OC)cc12
active: Potency ([1]; tumour line A) 10 µM
inactive: activity, negative = cell killing [1, 3] -6.26% | activity, negative = cell killing [1, 4] -11.2% | activity, negative = cell killing [1, 5] 18.3% | Potency (astro)

CCC1C(C)=NN=C(c2ccc(OC)c(OC)c2)c2cc(OC)c(OC)cc21 (configuration not stated)
inactive: activity, negative = cell killing [1, 3] -16.7% | activity, negative = cell killing [1, 4] -19% | activity, negative = cell killing [1, 5] -6.07%

CC(C)(O)[C@@H]1[C@H]2OC(=O)[C@@H]1[C@]1(O)C[C@H]3O[C@]34C(=O)O[C@H]2[C@]14C
inactive: activity, negative = cell killing [1, 3] -2.1% and -10.8% | activity, negative = cell killing [1, 4] 11.7% and -21% | activity, negative = cell killing [1, 6] -37.4% and -27.2% | activity, negative = cell killing [1, 5] -9.46% and -22% | Potency (astro)

COc1ccc2c3c1O[C@H]1C(=O)CC[C@H]4[C@@H](C2)N(C)CC[C@]314
inactive: activity, negative = cell killing [1, 3] -6.83% | activity, negative = cell killing [1, 4] -23.5% | activity, negative = cell killing [1, 6] -21.5% | activity, negative = cell killing [1, 5] -7.26% | Potency (astro)

Cn1sc(Cl)cc1=O
inactive: activity, negative = cell killing [1, 3] -15.7% | activity, negative = cell killing [1, 4] -11.3% | activity, negative = cell killing [1, 6] -21.6% | activity, negative = cell killing [1, 5] -21.9% | Potency (astro)

CNC(=O)OCC[N+](C)(C)C
inactive: activity, negative = cell killing [1, 3] -5.85% | activity, negative = cell killing [1, 4] -20% | activity, negative = cell killing [1, 6] -22.4% | activity, negative = cell killing [1, 5] -19.7% | Potency (astro)

CCC(N)Cc1c[nH]c2ccccc12 (configuration not stated)
active: Potency ([1]; tumour line A) 31.6 µM
inactive: activity, negative = cell killing [1, 3] -19.3% | activity, negative = cell killing [1, 4] -10.1% | activity, negative = cell killing [1, 5] -22.2% | activity, negative = cell killing ([1]; at 108 µM (top of the series), tumour line B) -20.5% | activity, negative = cell killing ([1]; at 108 µM (top of the series), tumour line D) -20.7% | Potency (astro)

CNc1ccc(C(=O)CC(O)CCC(C)C2OC(=O)CC(O)CC(=O)CC(O)CC(O)CC(O)CC(O)CC3(O)CC(O)C(C(=O)OC)C(CC(O[C@@H]4O[C@H](C)[C@@H](O)[C@H](N)[C@@H]4O)/C=C/C=C/C=C/C=C/C=C/C=C/C=C/C2C)O3)cc1 (some centres not stated)
inactive: activity, negative = cell killing [1, 3] -16.2% | activity, negative = cell killing [1, 4] 9.06% | activity, negative = cell killing [1, 6] -20.9% | activity, negative = cell killing [1, 5] -13.4% | Potency (astro)
